Reference: the supplement of paper PMC6555819

How the values were obtained:
Assay in all cases: PBM binding z-score (relative to random genomic background probes); higher = stronger binding; sequences stand for … in GC…GCGATTGACAGCGTAGAATGAAGG
[1] = system: RARb homodimer (NR concentration 270 nM)
How it was run: (§1)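 Antibodies against each partner of ligand-free nuclear receptor dimers (one per run) detected binding on custom Agilent 4×180K protein-binding microarrays after 1 h incubation. The double-stranded probes had 34-nt variable regions carrying direct-repeat seeds, single-nucleotide variants, half-site ablations and random human genomic background sequences. Binding z-scores, from regression-normalized fluorescence, use the random background probes as reference.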

[2] = system: RARg:RXRa (NR concentration 270 nM, RXRa partner concentration 90 nM)
How it was run: as §1

[3] = system: RARg homodimer (NR concentration 270 nM)
How it was run: as §1

[4] = system: RXRa DBDmut IVT, anti-RXR (DBD mutation: RXRa K156A/R161A, NR concentration 90 nM)
How it was run: as §1

[5] = system: RXRa homodimer (NR concentration 180 nM)
How it was run: as §1

[6] = system: THRa:RXRa (NR concentration 90 nM, RXRa partner concentration 90 nM)
How it was run: as §1

[7] = system: THRa homodimer (NR concentration 90 nM)
How it was run: as §1

[8] = system: VDR:RXRa (NR concentration 270 nM, RXRa partner concentration 90 nM)
How it was run: as §1

[9] = system: VDR homodimer (NR concentration 270 nM)
How it was run: as §1

Sequence	PBM binding z-score [1]	PBM binding z-score [2]	PBM binding z-score [3]	PBM binding z-score [4]	PBM binding z-score [5]	PBM binding z-score [6]	PBM binding z-score [7]	PBM binding z-score [8]	PBM binding z-score [9]
CCTACTAGGCCATTCAGAGGTCATTGATCATATG	4.46	4.99	3.55	2.14	4.11	3.42	2.03	4.33	3.93
CCTAGCAGGCCAATTTGGGTCACTCAAGGCTTGA	2.08	0.9	1.21	0.0247	0.826	3.86	0.606	0.482	-0.23
CAGCCTAGGTCAGGGCCAGCATAGGAGGAACGTT	2.41	2.93	3.78	-0.352	1.57	1.95	0.423	0.0584	-0.327
CGAACTAGGTCATCCAGAACAGTGAATACATTGA	2.8	4.03	4.69	2.23	2.89	2.64	1.15	2.56	1.17
CCTCGGAGGACAGAAGGGCAGAGCTGTCCGCTTT	0.947	0.328	0.965	-0.318	-0.72	-0.248	-1.05	-0.902	-0.623
AGATTGAGGTTAAGATCAGGGAAACAGAATACAT	1.42	2.1	1.78	1.36	2.48	2.7	1.12	1.42	0.928
ATCTATAGGTAAGACTCAGTTCAGTGAAGAACGC	0.556	0.524	0.517	0.507	0.24	0.633	0.24	0.866	1.36
AGAACGAGGGCACGCTGAGTTCATAGCAGAGTAG	2.79	4.31	3.34	3.17	3.08	3.31	0.849	6.39	7.01
TCGCGTAGGTTAGGGGCATTCAGAATGGCGTCGA	0.811	0.412	0.26	0.518	0.821	0.842	0.102	0.397	0.649
CAAAGTAGGTCACAGAGGTCAAAGTCCGTGCGTA	5.68	7.42	8.01	3.36	8.08	4.51	2.42	7.99	6.6
TCTTGTAGATCAGAAGGTTAAGAAAGCTGGCCAA	1.17	0.818	0.198	0.89	1.31	0.538	-0.485	0.671	-0.118
CCTGCTAGGTCCATGGTCAGCTAAAGCAGCTCGC	0.248	-0.442	-0.195	1.19	-0.603	-0.287	-0.629	-0.591	0.0229
CGAACTAGGTCATCCAGGACAATGAATACATTGA	2.68	3.81	4.59	2.36	2.73	3.81	2.22	4.99	2.27
AATACAGGGTCATCGTAGGCCAGAGGACGCACAG	3.8	5.78	5.21	3.64	7.03	4.56	1.75	5.19	3.53
AGAACGAGGGCAATGAGTAGATAGCACGGGTGGC	0.9	1.33	1.4	1.67	1.14	0.671	-0.3	1.15	0.678
CGAACTAGGTCAAAGGTCAAAGTCGAGCCAACCA	5.24	8.9	7.55	3.33	10.3	4.58	1.53	6.78	3.66
GGATCGAGGGCAAGTTGATAGCAGAGTTTGATGG	1.54	1.6	1.96	1.95	0.72	1.26	0.374	0.959	2.06
TATACAGGGTCAAAGGCTAGAGTACGAATGTCGA	3.57	5.5	5.45	2.73	6.82	3.44	1.01	4.8	3.25
CCAGACAGGTGAGAAGGTAAGTCAGCCTCGATTA	0.641	0.215	0.357	0.0817	0.216	0.3	0.145	-0.106	-0.136
TAGCCTAGGTCATTGGGCCATTATAGTACGCATC	3.07	4.19	4.28	1.85	2.96	3.07	1.24	2.54	1.44
CGAACTAGGTCATCTAGGACAGTGAATACATTGA	2.74	4.13	4.96	2.2	2.99	3.3	1.49	3.73	1.48
CATCCAAGGTCAGAGAGGTCAGTGAATGCCGAGT	5.53	6.35	7.37	3.51	6.54	4.43	2.83	7.55	6.11
GCTTGTAGATTAAGGTTAAGAAAGACTAAGCTAA	0.241	0.49	0.267	0.113	0.645	2.08	0.778	0.125	-0.232
ACTATTAGTTGACTTAGGCCAACCGATACGACGC	0.826	0.899	0.91	0.805	0.539	0.898	0.912	0.432	0.435
CCTAGTTGGTCAAGAGGTCACACACCGGATATGA	5.08	6.18	5.31	1.37	6.37	4.15	2.75	4.64	3.07
TCTTGTAGATCAACAGGAGATTAAGAAAGATCGA	-1.12	-0.112	-0.181	0.2	0.147	-0.777	-1.13	0.136	-0.417
